Consider 36 molecules from PubChem BioAssay AID651899 (Broad Institute, 2012).

Each structure is given as a SMILES string. Measured potencies and affinities stand elsewhere. Active and inactive are the calls of the source. How the calls were made is not given here.

This assay can be described thus: HEK293 cell viability loss – plate reader, cherry-pick, cytotoxicity control, dose response (AID 651899).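 Further: cells exposed to compound for 48 hours.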 Conditions: series mostly up to 26 µM.
On to `Cc1nc2nc(SCC(=O)N3CCOCC3)nn2c(C)c1Cc1c(F)cccc1Cl`, for which the result was inactive.

With `COc1ccc(-c2cc(NC=O)c3ncc(-c4cccc(C(=O)N(C)C)c4)n3c2)cn1`, the molecule was classed as inactive.

With `O=C(c1ccncc1)N1CC[C@@H]2[C@@H](CO)Nc3ccc(Br)cc3[C@@H]21`, the molecule was classed as inactive.

Turning to `O=C(c1cccc(F)c1)N1CC[C@@H]2[C@H]1c1cc(-c3cccc(F)c3)ccc1N[C@@H]2CO`, the result was inactive.

As to `CC(=O)c1ccc(N2CCN(C(=O)c3ccc(Br)cc3)CC2)c(F)c1`, the outcome was inactive.

In the case of `COc1ccc(-c2nc3cnccn3c2Nc2ccc3c(c2)OCO3)cc1`, the outcome was inactive.

Take `COC(=O)C[C@@H]1C[C@@H]2c3cc(NC(=O)c4cccnc4)ccc3O[C@@H]2[C@@H](CO)O1`: the molecule was classed as inactive.

For `O=C(CN1C(=O)/C(=C/c2cccc(Br)c2)SC1=S)Nc1cccnc1`, the result was inactive.

For the molecule `CN1c2ccc(-c3cccc(C#N)c3)cc2[C@H]2[C@H](CCN2C(=O)CC2CC2)[C@H]1CO`, the call was inactive.

Consider `CO[C@H]1CN(C)C(=O)c2ccc(NC(C)=O)cc2OC[C@@H](C)N(C(=O)c2ccc(F)cc2)C[C@H]1C`, for which the molecule was called inactive.

In the case of `COc1ccc(C2c3c(oc4ccc(Cl)cc4c3=O)C(=O)N2CCN2CCOCC2)cc1` (stereo unspecified), the molecule was called inactive.

Take `Cc1ccc(Cc2c(C)nc3nc(SCC(=O)NCc4ccco4)nn3c2C)cc1`: the molecule was classed as inactive.

Take `O=C(Nc1ccc(F)c(Cl)c1)C1CCCN(c2cnccn2)C1` (stereo unspecified): the call was inactive.

`CN1c2ccc(-c3cccc(F)c3)cc2[C@H]2[C@H](CCN2C(=O)C2CCOCC2)[C@H]1CO`: the molecule was classed as inactive.

Regarding `CN(C(=O)CSc1nc2ccccc2c(=O)n1-c1ccccc1Cl)C1CCS(=O)(=O)C1` (stereo unspecified), the outcome was inactive.

Take `COc1cc(C(=O)Nc2cccnc2)cc(OC)c1OC`: the result was inactive.

With `O=C(Nc1ccc(F)c(F)c1)c1ccc(-n2cncn2)c([N+](=O)[O-])c1`, the result was inactive.

Consider `Cc1cc2c(c(=O)n1Cc1cccnc1)C(c1cccs1)C(C#N)=C(N)O2` (stereo unspecified), for which the molecule was called inactive.

In the case of `Cc1cc(NC(=O)CN(C)S(=O)(=O)c2cnc[nH]2)ccc1Br`, the call was inactive.

With `CC(Oc1ccc2ccc(=O)oc2c1)C(=O)N1CCOCC1` (stereo unspecified), the call was inactive.

For the molecule `O=C(CSc1nnc(-c2ccncc2)n1-c1ccc(Cl)cc1)NCc1cccs1`, the outcome was inactive.

On to `CN(C)C(=O)C[C@@H]1C[C@@H]2c3cc(NC(=O)c4cccnc4)ccc3O[C@@H]2[C@@H](CO)O1`, for which the molecule was called inactive.

Consider `NC(=O)c1ccc(Oc2cccc3cccnc23)c([N+](=O)[O-])c1`, for which the molecule was classed as inactive.

Take `CC(=O)c1ccc(C(=O)N2CCCC(Nc3ccc(C(C)C)cc3)C2)s1` (stereo unspecified): the call was inactive.

On to `O=C1CCCc2c1cc(C(=O)NCc1ccco1)c(=O)n2-c1ccc(Cl)cc1`, for which the call was inactive.

Regarding `O=C(Nc1ncc2c(n1)CC(c1cccc(Cl)c1)CC2=O)c1ccco1` (stereo unspecified), the molecule was classed as inactive.

Regarding `Cc1nc(=O)c(-c2ccccc2)c(C)n1-c1ccc(Br)cc1`, the call was inactive.

`C#CCSc1nnc(-c2sc(-c3ccccc3)nc2C)n1C`: the molecule was called inactive.

Regarding `CO[C@H]1CN(C)C(=O)c2ccc(NC(C)=O)cc2OC[C@@H](C)N(C(=O)C2CCCCC2)C[C@H]1C`, the molecule was called inactive.

On to `O=c1[nH]c(N2CCN(Cc3ccc4c(c3)OCO4)CC2)nc2c1CCCC2`, for which the outcome was inactive.

Take `CC1CCCN(c2ccc(C(=O)Nc3cccnc3)cc2[N+](=O)[O-])C1` (stereo unspecified): the molecule was called inactive.

Regarding `Cc1cccc(C(=O)NC2CCN(CC(=O)Nc3ccccc3Cl)CC2)c1`, the outcome was inactive.

For the molecule `COc1cc(-c2n[nH]c(=S)n2C(C)c2ccccc2)cc(OC)c1OC` (stereo unspecified), the molecule was called inactive.

Regarding `O=C(CSc1nc2c(c(=O)n1-c1ccccc1)SCC2)N1CCOCC1`, the outcome was inactive.

Consider `CC(=O)c1ccc(NC(=O)COC(=O)Cc2ccsc2)cc1`, for which the result was inactive.

Take `O=C(CSc1nc2ccccc2c(=O)n1-c1ccccc1)N1CCN(CCO)CC1`: the molecule was classed as inactive.
